# An excerpt weighted towards active compounds, which were near 1.7% of everything screened.
# beta cell repl: inducers of MIN6 beta-cell proliferation, primary screen, ATP luminescence, uHTS | MIN6 cells proliferation, ATPlite luminescence, 48 h; cells starved in 0.2% serum; 100% = growth in 10% serum | actives 0.29% (n = 330,000) | proliferation, % at 10 µM;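 active means compounds whose signal lies at least 3.5 SD above the mean of all wells on their plate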;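 further: 0% = DMSO-treated cells in low-serum medium and 100% = 10% serum control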
# H9c2 TAG inh: inhibitors of triacylglycerol accumulation, primary screen, cell-based, uHTS, fluorescence, H9c2; H9c2 cells, Nile Red lipid (TAG) fluorescence; cells loaded with 200 µM oleic acid; inhibition, % at 12.5 µM; actives 0.66% (n = 230,000); AID 651582, 2012;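 active means pattern-corrected inhibition of lipid staining of at least 50% with the nuclear-stain viability signal not falling by more than 50%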;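 further: 0% = DMSO wells and 100% = triacsin C control wells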
# CHT allo act: CHT positive allosteric modulators, primary screen, cell-based, membrane potential dye, choline EC20; High affinity choline transporter 1 (Homo sapiens), Q9GZV3; actives 0.49% (n = 310,000); B-score at 10 µM; CHT-expressing cells; hits give high values; LV-AA mutant CHT in HEK293 cells;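 active means initial fluorescence not abnormally high and integrated response B-score, plate-corrected, over 3 SD above library mean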
# Target sequence (Q9GZV3 whole entry, looked up): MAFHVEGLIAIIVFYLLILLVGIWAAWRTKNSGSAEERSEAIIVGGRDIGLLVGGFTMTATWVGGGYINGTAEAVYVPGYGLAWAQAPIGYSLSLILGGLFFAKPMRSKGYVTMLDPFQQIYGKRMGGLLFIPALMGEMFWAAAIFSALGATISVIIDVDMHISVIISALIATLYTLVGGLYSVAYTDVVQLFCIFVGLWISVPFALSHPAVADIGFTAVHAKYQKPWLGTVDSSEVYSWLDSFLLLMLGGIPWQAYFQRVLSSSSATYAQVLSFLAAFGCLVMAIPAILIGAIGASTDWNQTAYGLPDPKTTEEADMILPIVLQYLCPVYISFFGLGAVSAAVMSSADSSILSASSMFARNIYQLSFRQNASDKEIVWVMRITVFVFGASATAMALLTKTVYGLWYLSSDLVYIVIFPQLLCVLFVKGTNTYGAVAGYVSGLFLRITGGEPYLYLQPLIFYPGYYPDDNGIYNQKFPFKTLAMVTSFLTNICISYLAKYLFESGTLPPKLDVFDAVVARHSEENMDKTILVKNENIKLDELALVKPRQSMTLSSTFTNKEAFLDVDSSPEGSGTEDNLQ
# CHT block: inhibitors of human choline transporter CHT; B-score at 10 µM; actives 0.86% (n = 310,000); CHT-expressing cells, membrane potential dye, choline response; hits give low values; High affinity choline transporter 1 (Homo sapiens), Q9GZV3;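 active means B-score over 3 SD under the library average, and starting fluorescence ratio not unusually high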;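 further: choline stimulus applied at its EC90 after an EC20 pre-addition; B-score computed on integrated fluorescence ratio after choline addition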
# CHT block conf: CHT inhibitors, confirmation, cell-based, membrane potential dye, duplicate; shares compounds with CHT block; CHT-expressing cells, choline membrane potential dye; LV-to-AA substituted CHT, HEK293 cells; CHT activity remaining % of control (hits give low values), % at 10 µM; actives 70% (n = 2,400); AID 493221, 2011;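 active means choline transporter activity left, mean of duplicates at 10 µM, below buffer-only control mean minus 3 SD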;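 further: depolarization triggered by choline at its EC90 following an EC20 pre-addition; 0% = hemicholinium-3 full block and 100% = buffer-only control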
# HEK293 CHT ctr: membrane potential effects in parental HEK293, counter-screen for CHT inhibitor project, cell-based, membrane potential dye; shares compounds with CHT block; membrane potential ratio readout (active if shifted either direction beyond buffer ±3SD; no single direction) at 10 µM; actives 4% (n = 2,400); choline response; active = decrease or increase beyond buffer ±3SD;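 further: parental cells lack the transporter so any hit is non-specific; ratio is peak minus trough fluorescence over baseline after EC90 choline challenge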
# CHT activ conf: CHT activators, confirmation, cell-based, membrane potential dye, duplicate | shares compounds with CHT allo act | CHT-expressing cells, membrane potential dye fluorescence (FDSS); % of choline EC20–EC90 response window; HEK293 expressing CHT LV-AA mutant; choline added at its EC20 | actives 91% (n = 2,500) | AID 504833, 2011 | activation, % at 10 µM;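 active means primary screen active, with duplicate mean activation above negative control mean plus 3 SD, cut at about 11% in these data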
# HEK293 MP dye: membrane potential response in parental HEK293 cells, counter-screen for CHT activator project, cell-based, membrane potential dye; actives 62% (n = 2,500); ratio readout change at 10 µM, hits read low; shares compounds with CHT allo act; membrane potential dye fluorescence (FDSS); measured after EC20 choline addition;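 active means duplicate-averaged ratio beyond 3 SD from buffer wells, up or down, though filed actives are nearly all decreases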
# * hit, by the source's call; i = inactive; / = no result shown.
SMILES,beta cell repl,H9c2 TAG inh,CHT allo act,CHT block,CHT block conf,HEK293 CHT ctr,others
Oc1ccc(C[C@H]2NCCc3cc(O)c(O)cc32)cc1O,-3.7,/,i,-6.47*,27.7%*,i,
CC(CC(C)(C)N1CC1)=NNC(=O)Nc1cccc2ccccc12,/,18.0,/,/,/,/,
Cc1ccc(C[n+]2c(-c3ccc(C)cc3)cc(-c3ccc(C)cc3)cc2-c2ccc(C)cc2)cc1,-7.0,12.1,8.72*,i,/,/,
CCCOC(=O)c1ccc(-[n+]2c(-c3ccccc3)cc(-c3ccccc3)cc2-c2ccccc2)cc1,-8.3,10.9,9.3*,i,/,/,CHT activ conf=17.7*;HEK293 MP dye=i
CC1CCC/C=C/C2CC(O)CC2C(O)/C=C/C(=O)O1 (centres undefined),-3.0,140.1,i,-6.56*,45.5%*,i,
CCNCCNc1ccc([N+](=O)[O-])c2cccnc12,-1.1,16.0,6.31*,i,/,/,CHT activ conf=26.9*;HEK293 MP dye=-65.8*
CN(C)c1cccc2c(C#N)ccc(N(C)C)c12,0.6,/,7.77*,i,/,/,CHT activ conf=66.2*;HEK293 MP dye=-69.5*
COc1ccc(OCC(=O)N2CCN(Cc3nc4cc([N+](=O)[O-])ccc4n3C)CC2)cc1,-1.1,/,i,i,/,/,
Cc1cc(OCC(=O)N2CCC(C(N)=O)CC2)c2c3c(c(=O)oc2c1)CCCC3,0.5,/,i,i,/,/,
COc1cc(/C=C2\C(=O)NC(=O)N(c3ccccc3)C2=O)c([N+](=O)[O-])cc1OC,/,6.3,/,/,/,/,
Cc1ccccc1-[n+]1c(-c2ccccc2)cc(-c2ccccc2)cc1-c1ccccc1,-8.3,15.6,7.54*,i,/,/,
COc1ccc(S(=O)(=O)N2CCOCC2)cc1NC(=O)COC(=O)Cc1ccccc1,4.3,12.7,/,/,/,/,
COC(=O)c1c2[n+](cc3cc(OC)c(OC)cc13)CCc1cc(OC)c(OC)cc1-2,-0.9,-13.8,i,i,/,/,CHT activ conf=44.4*;HEK293 MP dye=-48.9*
O=C(O)c1sc2cc(Cl)ccc2c1Cl,-3.9,/,i,i,/,/,
CCC(C)/C=C(C)/C=C/C1=CC2=C(Cl)C(=O)C(C)(OC(C)=O)C(=O)C2=CO1 (centres undefined),-3.9,/,i,-8.39*,24.1%*,i,
Cc1ccccc1CCNCc1cc2cccc(C)c2[nH]c1=O,-2.7,-2.4,i,-8.67*,17.6%*,i,
N#Cc1c(Br)n(C2OC(CO)C(O)C2O)c2ncnc(N)c12 (centres undefined),/,52.1*,/,/,/,/,
Oc1ccc2c3c1O[C@H]1c4oc5ccccc5c4C[C@@]4(O)[C@@H](C2)N(CC2CC2)CC[C@]314,-3.3,17.8,i,i,/,/,
CC12CC1(C)C(=O)N(c1cc(Cl)cc(Cl)c1)C2=O (centres undefined),/,-9.0,/,/,/,/,
O=[N+]([O-])c1cccc2c([N+](=O)[O-])cccc12,-4.4,/,/,/,/,/,
Cc1cc(/C=C2\C(=O)NC(=O)N(Cc3ccco3)C2=O)c(C)n1-c1ccc(O)cc1,-1.3,6.0,i,i,/,/,
O=C(COc1ccc(Cl)cc1)N1CCN(Cc2ccc([N+](=O)[O-])cc2)CC1,-0.7,-20.5,i,-5.05*,i,i,
COc1ccc(NC2Oc3cc4c(cc3C(c3cc(OC)c(OC)c(OC)c3)C2C)OCO4)cc1 (centres undefined),/,49.0,/,/,/,/,
CC1CCC(C(C)C)C(OC(=O)Cn2c(COc3ccccc3)[n+](C)c3ccccc32)C1 (centres undefined),-6.5,103.8*,i,i,/,/,
C/C(=N\N=C(N)N)c1ccccc1,1.3,12.2,i,-9.9*,17.9%*,i,
SMILES,beta cell repl,H9c2 TAG inh,CHT allo act,CHT block,CHT block conf,HEK293 CHT ctr,others
Cc1cc([N+](=O)[O-])c(Cl)cc1NC(=O)C(C)C,-2.5,/,i,i,/,/,
CN1[C@@H]2CCC[C@H]1CC(=O)C2,/,6.2,/,/,/,/,
COC(=O)C1=C(c2c(C)noc2C)C[C@@H]2CC[C@H]1N2C(=O)N1CCCC1,2.2,-3.8,/,/,/,/,
N#Cc1cn(C2OC(CO)C(O)C2O)c2ncnc(N)c12 (centres undefined),/,89.8*,/,/,/,/,
C=C[C@@]12CN(C)[C@H]3[C@H]1[C@@]1(C(=O)Nc4ccccc41)C1CC2[C@@H]3CO1,-3.8,-10.0,i,i,/,/,
N=c1c[n+](CC23CC4CC(CC(C4)C2)C3)[n-]o1,1.4,-35.8,i,-5.61*,37.1%*,i,
CC1(C)CCCN1CCC(C(N)=O)(c1ccccc1)c1ccccc1,/,5.3,/,/,/,/,
CC1=CC(C)CC(C)OC(=O)CC(c2ccc(O)cc2)NC(=O)C(Cc2c(Br)[nH]c3ccccc23)N(C)C(=O)C(C)NC(=O)C(C)C1 (centres undefined),/,98.0*,/,/,/,/,
Cc1ccc2c(c1)C1CN(C)CCC1N2C(=O)c1cccnc1Cl (centres undefined),-1.9,0.4,i,i,/,/,
Cc1nonc1OCCNCCNc1ccc([N+](=O)[O-])c2cccnc12,5.1,/,i,i,/,/,CHT activ conf=30.0*;HEK293 MP dye=-62.6*
C=C1C(=O)O[C@@H]2C[C@@H](C)[C@@H]3C4OC4C(=O)[C@@]3(C)[C@@H](O)[C@H]12 (some centres undefined),-7.7,110.5*,i,i,/,/,
COc1ccc(CC2=NCCc3cc(OC)c(OC)cc32)cc1OC,/,-21.9,/,/,/,/,
COc1ccc(Cc2nccc3cc(OC)c(OC)cc23)cc1OC,-5.7,-24.9,8.64*,i,/,/,CHT activ conf=58.5*;HEK293 MP dye=-65.9*
C[C@H]1CCC/C=C/C2C[C@H](O)CC2[C@H](O)/C=C/C(=O)O1 (some centres undefined),-8.2,131.7,i,i,/,/,
Oc1ccc(CC2CC3CCN2CC3)cc1O (centres undefined),-1.9,2.5,i,-16.1*,12.5%*,i,
